High-throughput results (PubChem)
A selection: hits, their analogues and other compounds. The true share with any hit is near 2.2%.
MEKK3 PB1 HTS – modulators (inhibitors or enhancers) of MEK5 binding to human MEKK3 PB1 domain | hit rate 1.4% among 290,000 | binding response (% of control), % at 10 µM | bead-based flow cytometry, Alexa488-MEK5 binding to MEKK3; actives lie on both sides; 0 = blocked by unlabeled MEK5, 100 = vehicle;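 active = binding response more than 3 SD above or below the average of its plate-row segment, actives on both sides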;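 note: Alexa488 bead fluorescence after subtracting the streptavidin-only scavenger bead signal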
Target sequence (Q99759 whole entry, looked up, the tested form may be a part): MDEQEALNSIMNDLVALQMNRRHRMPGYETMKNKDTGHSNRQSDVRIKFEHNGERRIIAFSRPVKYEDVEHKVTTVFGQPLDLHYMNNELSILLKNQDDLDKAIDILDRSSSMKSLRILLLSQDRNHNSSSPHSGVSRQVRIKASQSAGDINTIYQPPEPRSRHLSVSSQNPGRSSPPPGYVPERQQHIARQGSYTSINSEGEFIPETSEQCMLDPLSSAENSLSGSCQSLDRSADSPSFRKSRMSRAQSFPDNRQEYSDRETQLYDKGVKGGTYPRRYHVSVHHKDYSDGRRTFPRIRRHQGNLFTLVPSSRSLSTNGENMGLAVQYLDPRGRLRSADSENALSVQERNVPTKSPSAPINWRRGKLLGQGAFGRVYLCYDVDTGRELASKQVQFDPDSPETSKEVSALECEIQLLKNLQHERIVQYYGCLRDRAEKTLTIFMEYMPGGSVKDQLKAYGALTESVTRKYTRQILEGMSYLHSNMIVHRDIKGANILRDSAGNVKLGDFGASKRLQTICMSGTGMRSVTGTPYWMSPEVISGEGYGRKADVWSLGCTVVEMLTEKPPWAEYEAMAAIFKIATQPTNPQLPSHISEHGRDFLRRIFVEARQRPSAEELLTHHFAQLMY
VLA-4 inh – inhibition in a human VLA-4 binding assay; P13612; VLA-4 expressing cells, ligand binding flow cytometry; inhibition, % (about 7 µM as worked out from the volumes in the protocol); hit rate 0.2% among 330,000; in the data active = inhibition above about 50%
MEKK2mut PB1 HTS – signal of MEK5 binding to mutant human MEKK2 PB1 domain. bead flow cytometry, Alexa488-MEK5 binding to MEKK2 mutant. percent response, % at 10 µM. hit rate 0.35% among 290,000. AID 1530; in the data active = percent response above about 24%, passing the limit was not always enough
MEKK2 WT-MEK5 – raises or lowers MEK5 binding to wildtype human MEKK2 PB1 domain; Q9Y2U5; bead flow cytometry, Alexa488-MEK5 binding to MEKK2 WT; actives lie on both sides; binding response (% of control), % at 10 µM; hit rate 1.1% among 290,000; AID 1531; in the data active = binding response below about 67% or above about 130%
VLA-4 mod pick – confirmation of allosteric modulators of human VLA-4 integrin; shares compounds with VLA-4 inh; U937 cells, HUTS-21 LIBS mAb binding, flow cytometry; LDV ligand present at threefold Kd; inhibition, % at 6.7 µM; hit rate 2% among 1,300; in the data active = inhibition above about 40%
Large screens that a line does not name were inactive (follow-up assays come after a bar, where shown); ! = a repeat was not active.

CCC(=O)N1N=C(c2ccc(NS(=O)(=O)c3ccccc3)cc2)CC1c1ccco1 (centres undefined)	none (no result: MEKK3 PB1 HTS, MEKK2mut PB1 HTS, MEKK2 WT-MEK5)
CC(C)N1CCc2c(sc(NC(=S)NC(=O)c3ccccc3)c2C#N)C1	none
CCCC[C@@H]1CNC(=O)C(=O)N1CCCc1cc(OC)c(OC)c(OC)c1	VLA-4 inh 58 | VLA-4 mod pick inactive
CCCCn1c(SCC(=O)Nc2ccc3c(c2)CCC3)nc2ccccc2c1=O	none | VLA-4 mod pick inactive
COc1cc(CCCN2C(=O)C(=O)NC[C@H]2Cc2cccc3ccccc23)cc(OC)c1OC	none
COc1ccc(CCNC(=O)c2cc3cccc(OC)c3oc2=O)cc1OC	none
COC(=O)C1=C(C)NC(=O)CC1c1cccc(OC)c1OC (centres undefined)	none
CC(=O)N1CCN(C(=O)C(Cc2c[nH]c3ccccc23)NC(=O)c2ccccc2Cl)CC1 (centres undefined)	none
Cc1cc(C)cc(N(CC(=O)N2CCc3ccccc32)S(=O)(=O)c2c(C)noc2C)c1	none | VLA-4 mod pick inactive
O=C1CCc2ccc(NC(=O)C3CC3)cc2N1	VLA-4 inh 54.6 | VLA-4 mod pick inactive
Cc1ccsc1C(=O)OCC(=O)N1C(C)CCCC1C (centres undefined)	none (no result: MEKK3 PB1 HTS, MEKK2mut PB1 HTS, MEKK2 WT-MEK5)
N#CC1=C(S)N=C(N)C(c2nc(-c3ccccc3)cs2)C12CCCC2 (centres undefined)	VLA-4 inh 91 | VLA-4 mod pick inactive
CCNc1nc(NCC)nc(-n2nc(C)cc2C)n1	none | VLA-4 mod pick inactive
CCCc1ccc(C#N)c(SC2CC(=O)N(c3ccc(OC)cc3)C2=O)n1 (centres undefined)	none
COc1ccccc1N1CCN(C(=O)c2ccc3[nH]c(C)c(C)c3c2)CC1	VLA-4 inh 50.1 | VLA-4 mod pick inactive
O=C(O)c1ccc2oc(=O)c(S(=O)(=O)c3ccc(F)cc3)cc2c1	none
Cc1cc(C)n(-c2nc(NC(C)C)nc(NC(C)C)n2)n1	VLA-4 inh 57.0 | VLA-4 mod pick inactive
COc1cccc2cc(C(=O)NCCN3CCOCC3)c(=O)oc12	none | VLA-4 mod pick inactive
CCCc1cc(=O)[nH]c2nnc(SCC(=O)NC3CCCCC3)n12	none (no result: MEKK3 PB1 HTS, MEKK2mut PB1 HTS, MEKK2 WT-MEK5)
Cc1ccc(C(=O)N2CC(C)CC(C)C2)cc1NC1=NC2CS(=O)(=O)CC2S1 (centres undefined)	none | VLA-4 mod pick inactive
COc1ccc(S(=O)(=O)NCC(=O)O)cc1C(=O)NC1CCCCC1	none | VLA-4 mod pick inactive
CC(=O)NCCc1ccc(O)cc1	none
CCCCCCCCOC(=O)c1ccc(N)cc1	VLA-4 inh 50 | VLA-4 mod pick inactive
Cc1cccc(-n2c(SCC(=O)N3CCC(C(=O)O)CC3)nc3ccccc3c2=O)c1C	none
c1ccc(-c2nnc(CN3CCCCC3)o2)cc1	none | VLA-4 mod pick inactive
COc1cc(OC)c(N(C)S(=O)(=O)c2cccc(C(=O)OCC(=O)c3c[nH]c4ccccc34)c2)cc1Cl	none
Cc1ccc(OCC(=O)Nc2ccncc2)cc1	none
CCOC(=O)c1c(C)[nH]c(C(=O)COC(=O)c2[nH]c(C)c(C(C)=O)c2C)c1C	none
CCCCOC(=O)c1ccc(O)cc1	none
CCn1c(SCC(=O)Nc2cccc(OC)c2)nc2ccccc2c1=O	none
Cc1[nH]c2ccc(C(=O)N3CCN(c4ccccc4Cl)CC3)cc2c1C	none
COc1ccc2c(Cl)c(C(=O)N/N=C/c3ccc4c(c3)OCO4)sc2c1	none
O=C(O)c1ccccc1NC(=O)C(c1ccccc1)c1ccccc1	none (no result: MEKK3 PB1 HTS, MEKK2mut PB1 HTS, MEKK2 WT-MEK5) | VLA-4 mod pick inactive
O=C(CNS(=O)(=O)c1ccc(Br)cc1)OCc1cc(=O)n2cc(Br)ccc2n1	none | VLA-4 mod pick inactive
CCOC(=O)C1=C(COC(=O)/C=C/c2ccc(SC)cc2)NC(=O)NC1C (centres undefined)	none (no result: MEKK3 PB1 HTS, MEKK2mut PB1 HTS, MEKK2 WT-MEK5)
C=CCNc1nc(C(F)(F)F)nc2c1nnn2Cc1ccccc1Cl	VLA-4 inh 70.0 | VLA-4 mod pick inactive
O=C(CSc1nnc(Cc2cc(=O)[nH]c(=O)[nH]2)n1-c1ccccc1)N1CCCC1	none | VLA-4 mod pick inactive
COC(=O)C1CCN(C(=O)c2oc3c(Cl)cc(C)cc3c2C)CC1	none
CCOc1ccc(NC(=O)CN(C)C(=O)Cn2c(=O)oc3ccccc32)cc1OCC	none (no result: MEKK3 PB1 HTS, MEKK2mut PB1 HTS, MEKK2 WT-MEK5)
C=CCN(CC=C)C(=S)NC(=O)c1ccc(OC)cc1	VLA-4 inh 52 | VLA-4 mod pick inactive
O=S(=O)(c1cccc2cccnc12)N1CCCCC1	none
Cc1noc(C)c1COc1ccc(C(=O)NCCc2ccc(F)cc2)cc1	VLA-4 inh 50.3 (no result: MEKK3 PB1 HTS, MEKK2mut PB1 HTS, MEKK2 WT-MEK5) | VLA-4 mod pick inactive
COc1ccc(OC)c(C2C(C(C)=O)=C(C)Nc3ncnn32)c1 (centres undefined)	none
O=C(Cn1ccc2cc(S(=O)(=O)N3CCCC3)ccc21)NCc1ccco1	none
Cc1cccnc1CCNCc1c(C(=O)N2C[C@@H](C)O[C@@H](C)C2)nc2ccc(Cl)cn12	none
c1ccc(-c2ncnc3cc4n(c23)CCC4)cc1	VLA-4 inh 61.0 | VLA-4 mod pick inactive
O=c1[nH]c(SCc2nc3ccccc3n2Cc2ccccc2)nc2ccccc12	none
CCOC(=O)c1csc(NC(=O)c2ccc(C#N)cc2)n1	none
CC1CCC(NC(=O)Cn2c(=O)oc3ccccc32)CC1 (centres undefined)	none | VLA-4 mod pick inactive
